S2 tox = cell viability loss in ATXN counter-screen; S2 cells (HEK-293 line with an ATXN2-luciferase reporter) viability, CellTiter-Fluor protease fluorescence, 24 h; Potency, µM (titrated, usually from 56.7 µM), hits mostly cytotoxic; 400,000 tested, 0.49% active; further: nearly all actives have a fitted effect of over 40% in size
ATXN2 expr inh = ATXN2 expression inhibition; HEK-293 ATXN2-luciferase reporter, luminescence, 24 h; 360,000 tested, 0.72% active; Potency, µM (top dose mostly 57 µM), usual class: inhibitors; further: nearly all actives have a fitted effect of over 55% in size
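qHTS (up to 57 uM final) was run with 24 h compound exposure of reporter cells at 37 °C. Each well was multiplexed: SteadyGlo luminescence measured ATXN2-luciferase expression after a fluorogenic Gly-Phe-AFC viability readout (25 uM final).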
HepG2 tox = HepG2 cytotoxicity, counter-screen for TGF-b inhibitors. HepG2 CAGA-GFP viability, ATP luminescence, 18 h. Potency, µM (series often up to 46.1 µM), most hits filed as cytotoxic. 410,000 tested, 0.76% active
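HepG2 CAGA-GFP cells (1000/well, DMEM with 1% FBS) received compound, then TGF-beta at 500 pg/mL final, and were incubated 18 hours at 37 degrees C. Viability was read by CellTiter-Glo luminescence. Media-only wells were set as complete cell-killing and DMSO as no toxicity.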
ALOX12 inh = inhibitors of human 12S-lipoxygenase ALOX12; P18054; purified 12hLO, xylenol orange hydroperoxide absorbance; Potency, µM (top dose mostly 108 µM), most hits filed as inhibitors; 580,000 tested, 1.1% active
Target sequence (P18054 whole entry, looked up): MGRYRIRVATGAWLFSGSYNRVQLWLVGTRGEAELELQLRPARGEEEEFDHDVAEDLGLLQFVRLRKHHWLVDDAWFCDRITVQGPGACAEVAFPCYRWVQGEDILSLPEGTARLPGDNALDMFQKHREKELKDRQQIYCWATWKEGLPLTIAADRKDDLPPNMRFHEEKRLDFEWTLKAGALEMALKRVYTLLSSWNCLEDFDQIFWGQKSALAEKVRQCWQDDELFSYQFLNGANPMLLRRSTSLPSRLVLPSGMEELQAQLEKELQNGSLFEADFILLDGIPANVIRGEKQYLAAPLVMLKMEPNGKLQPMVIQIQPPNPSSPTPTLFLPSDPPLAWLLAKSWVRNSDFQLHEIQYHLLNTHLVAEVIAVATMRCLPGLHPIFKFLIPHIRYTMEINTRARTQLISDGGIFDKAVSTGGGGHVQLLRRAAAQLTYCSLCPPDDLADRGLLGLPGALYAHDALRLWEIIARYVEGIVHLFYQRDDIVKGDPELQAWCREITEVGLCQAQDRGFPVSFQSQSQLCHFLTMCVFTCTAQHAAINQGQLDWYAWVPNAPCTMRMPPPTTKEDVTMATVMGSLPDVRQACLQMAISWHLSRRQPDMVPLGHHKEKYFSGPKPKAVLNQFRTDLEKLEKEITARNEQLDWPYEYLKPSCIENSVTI
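Hydroperoxide product was detected by ferrous iron/xylenol orange as the 573 to 405 nm absorbance ratio. Arachidonic acid at 40 uM (final) was turned over for 30 min at room temperature by 150 nM human 12hLO, pH 7.0 Hepes buffer, after 15 min compound preincubation.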
TGFb SMAD3 inh = TGF-b pathway inhibition; HepG2 CAGA-GFP TGF-b/SMAD3 reporter, GFP fluorescence, 18 h; TGF-beta stimulated, 500 pg/mL final; 410,000 tested, 1.2% active; Potency, µM (titrated, usually from 46.1 µM), hits mostly inhibitors; further: nearly all actives have a fitted effect of over 65% in size
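HEPG2 CAGA-GFP cells (1000/well, DMEM with 1% FBS) were pre-incubated 2 h at 37 degrees C, given compound by pin tool, then stimulated with TGF-beta at 500 pg/mL final for 18 h before per-cell GFP fluorescence imaging.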
Numbers stand for hits; i = inactive; ? = inconclusive; nt = no result given; [ ] = remark or other dose. Compounds with a hit are over-represented: about 2.7% of the library has one in this group of screens. The call rests on the fitted dose curve; in most records, active means well fitted curve in the direction sought with a large enough effect; inconclusive means small, poorly fitted or top-dose-only effect, or another doubt; inactive means no such curve, though single readings can be large; an effect the other way counts as inactive or inconclusive.

SMILES	S2 tox	ATXN2 expr inh	HepG2 tox	ALOX12 inh	TGFb SMAD3 inh
NC(Cc1ccc(C(F)(F)F)cc1)c1csc(Nc2cc(NCc3ccco3)ncn2)n1 (stereo not given)	25.1µM	14.1µM	20µM	?	?
Fc1ccccc1/C=C1\CCCC2=C1NC(=S)NC2c1ccccc1F (stereo not given)	i	i	i	32µM	?
c1ccc(COc2ccc(OCCn3cncn3)cc2)cc1	i	i	i	i	i
COc1cc(OC)cc(C2=Cc3ccc(OC)cc3C(CC(C)=O)N2c2ccc(C#CC3(N)CCCCC3)cc2)c1 (stereo not given)	18µM	i	nt	i	nt
CN1CCN(c2cc(N3CCc4ccccc4C3)c(F)cc2[N+](=O)[O-])CC1	?	i	16µM	?	?
COc1cc2oc(=O)c(CC(=O)NCc3ccc4c(c3)OCO4)c(C)c2cc1OC	nt	nt	nt	i	nt
CCSc1ccc([C@@H]2[C@@H]3C(=O)N(CC)C(=O)[C@@H]3[C@]3(C(=O)OC)CCCCN23)cc1	i	i	i	i	i
Clc1ccccc1OCCCCn1ccnc1	i	i	i	i	i
O=S(=O)(Cc1ccccc1)NCc1cccc(CNS(=O)(=O)Cc2ccccc2)c1	nt	nt	nt	35.5µM	nt
c1ccc(NCC2CN(Cc3ccccn3)CC23CN(c2ccccc2)C3)cc1 (stereo not given)	nt	nt	nt	i	nt
CC(C)c1ccc(-n2nnnc2C2(Nc3ccccc3)CCCC2)cc1	nt	nt	nt	i	nt
CC(=O)Oc1ccc(C(=O)Nc2ccccc2C(=O)Nc2ccc(C(=O)O)cc2)cc1	?	i	i	4.5µM	i
CCCCCCCCS(=O)(=O)CCSc1cccc2cccnc12	nt	nt	nt	i	nt
Cc1cc(Nc2cccc(Cl)c2)nc2ccc(NC(=O)c3cccnc3)cc12	i	?	13µM	i	16µM
COc1ccc2c(c1)C[C@]1(C)c3ccccc3C(=O)N(Cc3ccccc3)[C@H]21	?	?	i	i	11µM
Cc1ccccc1-c1nccc(Nc2ccc(F)cc2)n1	nt	nt	nt	i	nt
COc1cccc(C(=O)NC(=S)Nc2ccccc2N2CCCCC2)c1	i	i	i	40µM	?
c1ccc2c(c1)ncn2-n1cccc1	nt	nt	nt	i	nt
Cc1cc(C)n(-c2nc3ccccc3nc2Nc2ccc(F)c(F)c2)n1	nt	nt	nt	i	nt
O=C(Nc1nc2ccc(F)cc2s1)C1=COCCO1	i	?	i	i	i
O=C(CCC(=O)NNC(=O)COc1ccccc1)NCc1ccccc1	i	i	13µM	i	?
Cc1nc([N+](=O)[O-])c(Br)n1Cc1ccccc1	?	?	i	i	?
O=C(O)c1ccc2c(c1)nc(Nc1cccc(Cl)c1)c1ccncc12	nt	9.7µM	nt	i	nt
CCOC(=O)COc1ccc2c(=O)c(Oc3ccc(C(=O)OC)cc3)c(C)oc2c1	nt	nt	nt	i	nt
CCC(Cn1nnc2ccccc2c1=O)NC(=O)Nc1ccc2c(c1)OCCO2 (stereo not given)	nt	nt	nt	i	nt
SMILES	S2 tox	ATXN2 expr inh	HepG2 tox	ALOX12 inh	TGFb SMAD3 inh
CC(C)Cc1cc(CNC(=O)Nc2nnc(C(C)(C)C)s2)on1	nt	nt	nt	i	nt
COc1cc2c(cc1OC)C(c1ccc(-c3ccc(Cl)cc3Cl)o1)=NCC2	?	?	i	?	14µM
O=C(O)c1c[nH]c2ncccc12	nt	nt	nt	i	nt
Fc1cccc(Cl)c1CNc1ccc(N2CCCC2)cc1	nt	i[11.3 µM]	i	32µM	?
COc1ccccc1CC(=O)N1CCC2(CC1)NC(=O)N(c1cccc(F)c1)N2	nt	nt	nt	1.78µM	nt
O=C(CCCOc1ccc(Cl)cc1)N1CCCCC1	i	i	i	i	i
Cc1cccc(C)c1NC(=O)c1n[nH]c(=O)c2ccccc12	nt	nt	nt	i	nt
COc1ccc(CN2CCC(C)CC2)cc1	nt	nt	nt	i	nt
c1ccc(-c2nc3cc4ccccc4cc3[nH]2)nc1	i	i	8.91µM	i	i
Fc1ccc(C(Nc2ccccn2)c2c[nH]c3ccccc23)cc1 (stereo not given)	?	nt	i	6.3µM	?
Cc1ccc(S(=O)(=O)/N=C2\C(=O)c3ccccc3C([O-])=C2n2cc[n+](CCC(C)C)c2)cc1	i	?	7.1µM	nt	4µM
COc1ccc(C(O)c2ncc(-c3ccc(Cl)cc3)[nH]2)cc1 (stereo not given)	i	i	i	?	i
COc1ccc(CCNC(=O)C(C(C)C)N2Cc3ccccc3C2=O)c(OC)c1OC (stereo not given)	nt	nt	nt	i	nt
Cn1c(=O)c2ccnn2c2ccc(C(=O)NCC3CCN(Cc4cccc(F)c4)CC3)cc21	nt	nt	nt	i	nt
